Data on nine compounds can be found in PubChem BioAssay (NCATS).

Assay [1] deals with Thyrotropin receptor (Homo sapiens) (UniProt P16473). In words: qHTS Assay for Antagonists of the Thyroid Stimulating Hormone Receptor (AID 488980). Note: series mostly up to about 58 µM; 0% is about no effect. The gist of the method: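 Inhibition of cAMP raised by EC80 TSH (4 nM final) was read by HTRF, with lysate cAMP competing against cAMP-d2 for cryptate antibody after 30 min at room temperature. The cells were transfected HEK293 held in phosphodiesterase inhibitor RO 20-1724 at 70 uM.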
Thyrotropin receptor (Homo sapiens), sequence (P16473 whole entry, looked up): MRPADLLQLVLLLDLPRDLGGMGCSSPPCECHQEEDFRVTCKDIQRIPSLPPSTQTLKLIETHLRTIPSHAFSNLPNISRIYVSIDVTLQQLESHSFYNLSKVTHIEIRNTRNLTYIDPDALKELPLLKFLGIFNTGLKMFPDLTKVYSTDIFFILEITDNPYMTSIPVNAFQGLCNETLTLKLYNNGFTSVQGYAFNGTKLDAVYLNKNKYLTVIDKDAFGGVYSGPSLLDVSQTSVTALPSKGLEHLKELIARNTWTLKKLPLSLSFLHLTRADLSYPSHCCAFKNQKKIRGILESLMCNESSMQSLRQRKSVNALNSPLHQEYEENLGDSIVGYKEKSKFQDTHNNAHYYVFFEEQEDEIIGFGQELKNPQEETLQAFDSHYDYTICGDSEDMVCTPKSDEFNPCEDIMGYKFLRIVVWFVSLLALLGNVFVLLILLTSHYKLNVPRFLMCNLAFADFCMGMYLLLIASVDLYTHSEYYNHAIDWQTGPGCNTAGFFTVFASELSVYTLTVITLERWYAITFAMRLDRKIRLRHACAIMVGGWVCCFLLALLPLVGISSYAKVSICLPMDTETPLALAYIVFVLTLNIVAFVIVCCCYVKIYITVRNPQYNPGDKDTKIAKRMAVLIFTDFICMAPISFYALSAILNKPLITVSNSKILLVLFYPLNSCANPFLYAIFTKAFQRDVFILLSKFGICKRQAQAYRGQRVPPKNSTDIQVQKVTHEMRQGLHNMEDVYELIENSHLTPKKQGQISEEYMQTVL

Assay [2] deals with D(1A) dopamine receptor (Homo sapiens) (UniProt P21728). In words: HTS Assay for Allosteric Agonists of the Human D1 Dopamine Receptor: Primary Screen for Agonists (AID 488981). Note: 0% is about no effect. The gist of the method: (§1)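 Calcium flux in an inducible, force-coupled HEK293 Trex D1 line (overnight at 30 C): agonist mode is the 180 s kinetic read after compound; potentiator mode is the following 180 s read after dopamine at EC20.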
D(1A) dopamine receptor (Homo sapiens), sequence (P21728 whole entry, looked up): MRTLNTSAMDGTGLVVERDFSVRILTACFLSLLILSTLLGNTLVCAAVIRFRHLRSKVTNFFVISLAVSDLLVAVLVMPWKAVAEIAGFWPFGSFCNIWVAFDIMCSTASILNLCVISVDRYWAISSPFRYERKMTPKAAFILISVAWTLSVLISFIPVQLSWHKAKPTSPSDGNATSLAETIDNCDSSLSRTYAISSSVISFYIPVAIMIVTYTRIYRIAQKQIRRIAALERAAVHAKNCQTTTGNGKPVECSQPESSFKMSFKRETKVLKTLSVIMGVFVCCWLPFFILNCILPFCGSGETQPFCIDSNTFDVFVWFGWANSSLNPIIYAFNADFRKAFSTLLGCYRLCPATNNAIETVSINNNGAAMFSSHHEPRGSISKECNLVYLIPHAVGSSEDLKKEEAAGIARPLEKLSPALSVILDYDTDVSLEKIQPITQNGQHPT

Assay [3] has the same target. In words: HTS Assay for Allosteric Agonists of the Human D1 Dopamine Receptor: Primary Screen for Potentiators (AID 488982). Note: 0% is about no effect. An outline of the steps: as §1
Assay [4] can be described thus: Validation screen for small molecules that induce genotoxicity in human embryonic kidney (HEK293T) cells expressing luciferase-tagged ELG1 (AID 493106). Note: potency is the fitted concentration of half-maximal effect. An outline of the steps: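 Luminescence from an ELG1-luciferase fusion serves as the read-out, rising when genetic stress elevates ELG1 protein. HEK293T reporter cells (2,000 per well) received 23 nL compound, incubated 16 hr at 37 °C, then ONE-Glo for 30 min at room temperature.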

The target of assay [5] is ATPase family AAA domain-containing protein 5 (Homo sapiens) (UniProt Q96QE3). In words: Validation screen for small molecules that inhibit ELG1-dependent DNA repair in human embryonic kidney (HEK293T) cells expressing luciferase-tagged ELG1 (AID 493107).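 Note: cells co-treated with the DNA-damaging agent 5-fluorouridine alongside compound; series mostly up to about 46 µM; % is set by controls: 0 for no effect and ±100 for the full control effect; inhibitors lower the ELG1-luciferase luminescence signal; nearly all actives have a fitted effect of over 70% in size.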 The gist of the method:
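Luminescence from ONE-Glo, developed 30 min at room temperature, served as read-out of ELG1-luciferase levels. Beforehand, reporter HEK293T cells received 5-fluorouridine plus test compound for 16 hr at 37 °C.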

Assay [6] concerns the target Thyrotropin-releasing hormone receptor (Homo sapiens) (UniProt P34981). In words: qHTS for Small Molecule Agonists and Allosteric Enhancers of Human TRH Receptor: Validation Screen for Agonists (AID 493127;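 active = calcium activation more than 3 SD above the typical response in the agonist read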;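 note: intracellular calcium rise by fluo-8 fluorescence before TRH EC20 addition; 0% is about no effect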). As to conditions: TRH receptor agonist cell assay; at 2 µM; stronger effect = higher value. An outline of the steps: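 Cells 2000/well, 10% FCS, 18 h 33.5C/5% CO2 → fluo-8 Ca dye, RT 30 min–1.5 h → FDSS baseline 10 × 1 s → compound added → 230 cycles (1 s/cycle) agonist mode. TRH controls.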
(In general: Quantitative high-throughput screening tests each substance at several concentrations.)

Assay [7] is described as follows: Nrf2 qHTS screen for inhibitors: Validation (AID 493153; active = well fitted inhibition curve with a large enough effect in the main read-out, with a control signal flat, not every such curve was filed as active; note: potency is the fitted concentration of half-maximal effect). The conditions noted are these: Potency: luciferase luminescence; viability change: measured here: cytotoxicity max response. The gist of the method:
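Luminescence from an ARE-firefly luciferase reporter in A549 cells gives Nrf2 inhibition; an earlier CellTiter-Fluor fluorescent read flags cytotoxicity. Cells in 5% FBS OPTI-MEM received compound dilution series for 18-24 h at 37°C.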

Assay [8] in a line: qHTS for Inhibitors of Cell Surface uPA Generation: Validation Assay (AID 493164). Note: 0% is about no effect. The gist of the method:
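RAW 264.7 cells (4000/well) were plated overnight, then exposed for 18 h at 37 C, 5% CO2 to compounds in a 7-point 1:5 titration (2.45 nM–38.3 uM final). Intracellular ATP was read by ATP-Lite luminescence.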

For assay [9], the target named is Galactokinase (Homo sapiens) (UniProt P51570). In words: qHTS Validation Assay for Inhibitors of Human Galactokinase (GALK) (AID 493189). Note: 0% is about no effect. The gist of the method: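 Inhibition was measured as remaining ATP, detected by luciferase luminescence after a 1 h room-temperature reaction. Final conditions: 5 nM GALK, 100 uM galactose, 35 uM ATP, pH 8.0 HEPES buffer.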
Galactokinase (Homo sapiens), sequence (P51570 whole entry, looked up): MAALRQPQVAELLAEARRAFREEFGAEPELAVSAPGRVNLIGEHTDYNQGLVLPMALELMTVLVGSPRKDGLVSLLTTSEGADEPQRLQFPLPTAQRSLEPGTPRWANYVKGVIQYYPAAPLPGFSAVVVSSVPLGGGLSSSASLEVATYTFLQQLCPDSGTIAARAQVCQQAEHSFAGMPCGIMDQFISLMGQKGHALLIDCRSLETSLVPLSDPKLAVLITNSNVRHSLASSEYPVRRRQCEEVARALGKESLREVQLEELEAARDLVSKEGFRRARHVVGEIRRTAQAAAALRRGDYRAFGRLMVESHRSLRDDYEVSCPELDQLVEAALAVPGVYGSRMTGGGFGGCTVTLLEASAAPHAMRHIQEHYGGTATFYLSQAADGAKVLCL
Assay [10] can be described thus: Validation screen for small molecules that induce DNA re-replication in SW480 colon adenocarcinoma cells (AID 504364). Note: 0% is about no effect. An outline of the steps: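 250 cells/well; compound pinned in; 48 hr, 37 C, 5% CO2; Hoechst added, 40 min; nuclear fluorescence imaged, 405 ex / 500-530 em; re-replication scored as increase in high-intensity nuclei.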
In assay [11] the target is Peptidyl-prolyl cis-trans isomerase NIMA-interacting 1 (Homo sapiens) (UniProt Q13526). In words: qHTS Validation Assay to Find Inhibitors of Pin1 (AID 504536; active = well fitted inhibition curve with a large enough effect in the polarisation, with a control signal flat, not every such curve was filed as active; the % refers to the polarisation;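 note: 0% = full Pin1 enzyme wells and -100% = no-enzyme wells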). The gist of the method:
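Fluorescence polarization competition: compounds (titration) displace HiFluor-488-labeled Pin1-1b peptide from Pin1 (0.3 uM final) in pH 7.5 HEPES buffer with DTT, 10 min at room temperature; %Activity normalized to no-enzyme wells, curves fitted.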

Assay [12] has as its target Phosphoglycerate kinase, glycosomal (Trypanosoma brucei brucei) (UniProt P07378). In words: qHTS Validation Assay to Find Inhibitors of Phosphoglycerate Kinase (AID 504547).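 Note: control wells lack PGK and mark full inhibition.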 The gist of the method:
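Inhibition of the enzyme is judged by a Kinase-Glo Plus luminescent signal following a one-hour incubation at room temperature. Because 1,3-BPG is unstable, it is made in situ by GAPDH at 100nM final; no-PGK wells define the baseline.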

Assay [13] has as its target Ubiquitin carboxyl-terminal hydrolase 1 (Homo sapiens) (UniProt O94782). In words: Inhibitors of USP1/UAF1: Pilot qHTS (AID 504865).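 Note: rhodamine fluorescence freed from ubiquitin-rhodamine substrate followed over time; top concentration of the series differs between compounds; % is set by controls: 0 for no effect and ±100 for the full control effect; nearly all actives have a fitted effect of over 35% in size.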 The gist of the method: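 Deubiquitinase activity followed as kinetic rhodamine fluorescence release from 150 nM Ub-Rho. 1 nM USP1/UAF1 with compound, after 15 min room-temperature preincubation, in HEPES pH 7.8 buffer containing TCEP, EDTA, BSA and Tween-20.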

Assay [14] is described as follows: qHTS for Inhibitors of ATXN expression: Validation of Cytotoxic Assay (AID 588349). Note: % is set by controls: 0 for no effect and ±100 for the full control effect. An outline of the steps:
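Read-out: ATP-based luminescence (CellTiter Glo) reflecting viability of HEK293 cells after 72 hr incubation at 37 degrees C with a concentration series of each compound.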

Assay [15] addresses D(1A) dopamine receptor (Homo sapiens) (UniProt P21728). In words: HTS Assay for Allosteric Agonists of the Human D1 Dopamine Receptor: Primary Screen for Antagonists (AID 488983).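 Note: calcium flux response to an EC80 dopamine challenge measured with no-wash dye; % is set by controls: 0 for no effect and ±100 for the full control effect; nearly all actives have a fitted effect of over 65% in size.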 The gist of the method:
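Cells are induced with tetracycline and incubated overnight at 30 C, then loaded with calcium dye for 30 to 90 minutes at room temperature. Compound addition is followed by a 180 s read, then an EC80 dopamine addition and another 180 s read.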

Assay [16] addresses phosphoglycerate mutase (Leishmania major) (UniProt Q4Q090). In words: qHTS Validation Assay to Find Inhibitors of Phosphoglycerate Mutase (AID 504548). Note: series mostly up to about 58 µM; % is set by controls: 0 for no effect and ±100 for the full control effect. The conditions noted are these: Potency: inhibition qHTS. An outline of the steps: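 Luminescent end-point read-out via Kinase-GloPlus after a 10-minute development. Reaction: 1.25nM Leishmania major PGAM with substrate and compound, 45 minutes at room temperature in TEA buffer (pH 7.6) with MgCl2 and Tween-20.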

Assay [17] in a line: qHTS for Inhibitors of ATXN expression: Validation (AID 588378). Note: series mostly up to about 57 µM; % is set by controls: 0 for no effect and ±100 for the full control effect; nearly all actives have a fitted effect of over 75% in size. The gist of the method: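 Luciferase luminescence (Bright-Glo) from an ATXN2-FFLuc HEK293 line after 24 h compound exposure at 37 °C, preceded by a CellTiter-Fluor fluorescence viability read. Serial dilutions of a reference ATXN2 inhibitor and a luciferase inhibitor served as controls.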

Results filed as inconclusive are left out. The source made the active and inactive calls. Unless noted, calls come from the whole dose curve; as a rule, active = well fitted curve in the direction sought with a large enough effect; inconclusive = small, poorly fitted or top-dose-only effect, or another doubt; inactive = no such curve, though single readings can be large; an effect the other way counts as inactive or inconclusive.

Phosphoglycerate kinase, glycosomal (Trypanosoma brucei brucei), sequence (P07378 whole entry, looked up): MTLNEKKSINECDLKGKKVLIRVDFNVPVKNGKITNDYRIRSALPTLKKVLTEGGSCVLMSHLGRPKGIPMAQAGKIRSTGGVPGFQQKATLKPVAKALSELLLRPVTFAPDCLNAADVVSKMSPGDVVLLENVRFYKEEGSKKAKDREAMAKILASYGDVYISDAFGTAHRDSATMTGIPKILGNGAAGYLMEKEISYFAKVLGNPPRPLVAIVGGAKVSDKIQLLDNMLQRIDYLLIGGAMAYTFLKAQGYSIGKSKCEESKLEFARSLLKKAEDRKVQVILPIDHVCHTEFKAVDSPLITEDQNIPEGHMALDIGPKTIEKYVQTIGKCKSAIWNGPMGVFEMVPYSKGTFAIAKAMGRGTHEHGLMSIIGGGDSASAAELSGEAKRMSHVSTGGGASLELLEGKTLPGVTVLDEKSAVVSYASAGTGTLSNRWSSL
ATPase family AAA domain-containing protein 5 (Homo sapiens), sequence (Q96QE3 whole entry, looked up, the tested form may be a part): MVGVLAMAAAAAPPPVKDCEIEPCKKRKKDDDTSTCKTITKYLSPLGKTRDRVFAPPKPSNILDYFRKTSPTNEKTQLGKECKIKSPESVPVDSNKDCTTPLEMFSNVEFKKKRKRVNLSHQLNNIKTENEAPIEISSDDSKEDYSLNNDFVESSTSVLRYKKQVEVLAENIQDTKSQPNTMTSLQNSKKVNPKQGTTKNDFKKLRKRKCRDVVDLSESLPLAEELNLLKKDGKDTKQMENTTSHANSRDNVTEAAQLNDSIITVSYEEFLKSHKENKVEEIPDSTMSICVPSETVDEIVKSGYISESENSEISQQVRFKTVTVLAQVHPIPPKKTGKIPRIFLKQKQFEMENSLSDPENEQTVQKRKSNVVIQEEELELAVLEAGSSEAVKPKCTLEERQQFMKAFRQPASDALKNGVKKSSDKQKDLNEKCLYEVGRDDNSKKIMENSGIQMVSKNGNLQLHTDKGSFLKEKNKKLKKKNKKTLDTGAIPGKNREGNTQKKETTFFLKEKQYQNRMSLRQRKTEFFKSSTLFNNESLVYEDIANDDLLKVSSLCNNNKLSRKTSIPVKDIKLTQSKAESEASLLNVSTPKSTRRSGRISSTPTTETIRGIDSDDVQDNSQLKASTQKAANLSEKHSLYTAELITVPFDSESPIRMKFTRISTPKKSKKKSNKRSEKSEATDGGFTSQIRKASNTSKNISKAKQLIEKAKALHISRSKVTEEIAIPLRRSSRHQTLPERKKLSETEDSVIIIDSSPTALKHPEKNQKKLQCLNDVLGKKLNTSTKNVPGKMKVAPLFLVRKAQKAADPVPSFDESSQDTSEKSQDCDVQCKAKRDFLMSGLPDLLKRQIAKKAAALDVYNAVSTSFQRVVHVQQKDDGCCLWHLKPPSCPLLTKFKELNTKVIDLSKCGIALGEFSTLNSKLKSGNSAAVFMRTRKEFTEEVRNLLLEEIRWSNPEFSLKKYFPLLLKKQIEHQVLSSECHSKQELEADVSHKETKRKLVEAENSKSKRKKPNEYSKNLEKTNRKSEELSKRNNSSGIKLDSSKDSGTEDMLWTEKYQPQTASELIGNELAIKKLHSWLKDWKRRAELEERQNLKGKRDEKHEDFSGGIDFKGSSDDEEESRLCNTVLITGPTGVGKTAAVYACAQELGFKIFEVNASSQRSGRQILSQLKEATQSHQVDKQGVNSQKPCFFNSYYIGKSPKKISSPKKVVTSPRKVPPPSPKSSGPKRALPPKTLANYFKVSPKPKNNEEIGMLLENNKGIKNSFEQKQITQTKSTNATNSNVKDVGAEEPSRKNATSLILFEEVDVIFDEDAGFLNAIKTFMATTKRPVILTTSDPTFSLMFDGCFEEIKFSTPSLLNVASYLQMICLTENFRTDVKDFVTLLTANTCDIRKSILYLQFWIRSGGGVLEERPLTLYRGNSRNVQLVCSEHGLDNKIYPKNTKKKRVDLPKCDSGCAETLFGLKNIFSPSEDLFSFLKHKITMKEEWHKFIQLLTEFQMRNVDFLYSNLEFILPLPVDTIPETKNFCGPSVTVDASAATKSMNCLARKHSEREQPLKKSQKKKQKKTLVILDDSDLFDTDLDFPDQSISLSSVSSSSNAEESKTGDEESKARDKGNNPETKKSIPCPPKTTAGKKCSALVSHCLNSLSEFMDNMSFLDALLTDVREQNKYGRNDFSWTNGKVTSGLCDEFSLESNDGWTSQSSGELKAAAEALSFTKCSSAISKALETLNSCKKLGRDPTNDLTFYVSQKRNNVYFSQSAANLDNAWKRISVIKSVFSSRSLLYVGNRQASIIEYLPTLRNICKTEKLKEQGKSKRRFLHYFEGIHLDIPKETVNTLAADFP
Thyrotropin-releasing hormone receptor (Homo sapiens), sequence (P34981 whole entry, looked up): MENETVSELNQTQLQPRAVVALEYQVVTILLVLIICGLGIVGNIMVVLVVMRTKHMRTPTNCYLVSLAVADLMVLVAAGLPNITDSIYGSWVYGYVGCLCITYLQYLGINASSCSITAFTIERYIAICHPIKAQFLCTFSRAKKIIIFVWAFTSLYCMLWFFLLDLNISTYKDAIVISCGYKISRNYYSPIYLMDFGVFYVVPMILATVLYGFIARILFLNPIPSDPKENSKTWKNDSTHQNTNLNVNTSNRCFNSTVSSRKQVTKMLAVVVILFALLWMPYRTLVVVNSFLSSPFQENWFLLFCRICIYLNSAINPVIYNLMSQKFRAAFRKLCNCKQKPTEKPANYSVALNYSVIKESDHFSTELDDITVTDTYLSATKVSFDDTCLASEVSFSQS
Ubiquitin carboxyl-terminal hydrolase 1 (Homo sapiens), sequence (O94782 whole entry, looked up): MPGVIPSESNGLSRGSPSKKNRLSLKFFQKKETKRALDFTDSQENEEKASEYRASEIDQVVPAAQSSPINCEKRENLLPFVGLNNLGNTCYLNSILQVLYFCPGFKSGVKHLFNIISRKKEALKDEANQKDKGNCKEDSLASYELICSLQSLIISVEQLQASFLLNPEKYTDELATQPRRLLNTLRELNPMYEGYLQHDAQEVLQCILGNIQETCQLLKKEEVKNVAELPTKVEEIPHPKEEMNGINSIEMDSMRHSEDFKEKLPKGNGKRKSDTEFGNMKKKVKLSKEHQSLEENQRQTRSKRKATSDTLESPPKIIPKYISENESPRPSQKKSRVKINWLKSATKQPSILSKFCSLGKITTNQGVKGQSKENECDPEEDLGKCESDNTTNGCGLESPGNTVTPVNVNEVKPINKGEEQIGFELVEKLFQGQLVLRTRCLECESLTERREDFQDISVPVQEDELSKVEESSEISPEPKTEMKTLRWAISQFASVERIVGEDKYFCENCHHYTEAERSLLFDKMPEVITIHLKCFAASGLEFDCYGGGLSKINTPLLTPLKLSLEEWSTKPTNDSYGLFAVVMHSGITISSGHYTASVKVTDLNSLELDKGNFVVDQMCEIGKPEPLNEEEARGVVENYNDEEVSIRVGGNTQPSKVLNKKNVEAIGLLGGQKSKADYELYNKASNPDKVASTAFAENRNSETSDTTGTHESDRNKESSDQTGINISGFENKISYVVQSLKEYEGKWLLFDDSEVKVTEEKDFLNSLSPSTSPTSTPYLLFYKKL

Regarding `CCCN(CCc1ccccc1)C1CCc2c(O)cccc2C1` (configuration not stated), the result in [1] and in assay [8] was inactive. Besides, the Potency result in assay [2], in assay [3], in assay [4], in assay [5], in [7] and in assay [9] was “inactive” throughout. For the same compound, the Potency entry in assay [10], in assay [11], in assay [12], in assay [13] and in assay [14] was “inactive” each time. For the same compound, the activation in assay [6] was 1.25% (inactive). The viability change in assay [7] was -8.23%.
`Cc1cc(Cn2cnc3c2C[C@@H](C(=O)O)N(C(=O)C(c2ccccc2)c2ccccc2)C3)ccc1N`: the Potency result in [2], in assay [3], in [15], in assay [4], in assay [5] and in assay [7] was “inactive” throughout. Besides, the Potency entry in [11], in assay [12], in assay [16], in assay [13], in assay [14] and in assay [17] was “inactive” each time. Also, the viability change in assay [7] came to 6.54%. For the same compound, the result in [8] was inactive.
Turning to `C=CCn1c(=O)c2c(nc(-c3ccc(S(=O)(=O)O)cc3)n2C)n(C)c1=O`, the compound was classed as inactive in assay [1]. Besides, the Potency result in [2], in [15], in assay [4], in assay [5], in assay [7] and in [9] was “inactive” each time. Also, the Potency entry in assay [12], in assay [16], in [13] and in [17] was “inactive” throughout. In addition, in [6], the activation is -0.312% (inactive). In [7], the viability change was 9.3%.
`CCC1(O)CC2CN(CCc3c([nH]c4ccccc34)[C@@](C(=O)OC)(c3cc4c(cc3OC)N(C=O)C3[C@]45CCN4CC=C[C@@](CC)([C@@H](OC(C)=O)[C@]3(O)C(=O)OC)[C@H]45)C2)C1` (some centres not stated): the call in [1] and in [8] was inactive. The Potency entry in assay [2], in assay [3], in [15], in [9], in assay [11] and in assay [12] was “inactive” each time. The Potency result in assay [13] and in assay [17] was “inactive” each time. In addition, the Potency in [4] is 920 nM (active). In addition, the activation in [6] is 0.188% (inactive).
On to `CC(=O)SC1CC2=CC(=O)CC[C@]2(C)C2CC[C@@]3(C)C(CC[C@@]34CCC(=O)O4)C12` (some centres not stated), for which the Potency result in assay [2], in assay [3], in assay [15], in [4], in [7] and in [11] was “inactive” in each case. The Potency entry in [12], in assay [16], in assay [13] and in [14] was “inactive” each time. Moreover, the viability change in assay [7] is -9.73%.
`Nc1nc2c(cnn2CCc2ccccc2)c2nc(-c3ccco3)nn12`: the Potency result in assay [2], in assay [3], in assay [15], in assay [5], in assay [7] and in assay [11] was “inactive” in each case. Also, the Potency result in assay [12], in assay [16], in assay [13], in [14] and in [17] was “inactive” each time. Moreover, the viability change in assay [7] was -1.96%. Moreover, the call in assay [8] was inactive.
`C[C@H]1CC2C3CCC4=CC(=O)C=C[C@]4(C)[C@@]3(Cl)[C@@H](O)C[C@]2(C)[C@@]1(O)C(=O)CO` (some centres not stated): the Potency entry in [2], in assay [3], in assay [15], in assay [5], in assay [11] and in [12] was “inactive” in each case. Further, the Potency entry in [16], in [13], in assay [14] and in [17] was “inactive” in each case. The Potency in [7] is 16.4 nM (active). Also, in assay [7], the viability change stood at 4.17%. Moreover, the result in assay [8] was inactive.
Consider `CC(C)NC[C@H](O)COc1cccc2ccccc12`, for which the Potency result in assay [3], in assay [15], in assay [5], in [7], in [11] and in [13] was “inactive” in each case. The Potency entry in [14] was “inactive”. Also, in [7], the viability change is -4.73%.
As to `c1ccc(C(NCCNC(c2ccccc2)c2ccccc2)c2ccccc2)cc1`, the Potency result in [2], in assay [3], in [4], in assay [5], in [11] and in assay [12] was “inactive” in each case. Besides, the Potency entry in assay [16] is “inactive”. Further, the outcome in assay [8] was inactive.
